Bioassay records deposited in PubChem by National Center for Advancing Translational Sciences (NCATS).
Compounds with a hit are over-represented: about 1.7% of the library has one in this group of screens.
Coupling enz: inhibits coupling enzyme system, counter-screen for aldolase hits; coupling enzyme system counterscreen, AmpLite Red fluorescence; activity change, negative = inhibition, % at 58.2 µM, hits read low; 290,000 tested, 0.67% active; AID 2472; in the data active means activity change below about -30%
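Final compound at 57.5 uM, incubated 10 min at RT with coupling enzyme reagent (glyceraldehyde-3-phosphate), then 20 min with substrate and AmpLite Red detection. Fluorescence read at 525/598 nm; tests interference with the coupling assay, not aldolase inhibition.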
Giardia killer: kills Giardia lamblia; 340,000 tested, 0.15% active; Giardia lamblia trophozoite viability; activity change, % at 7.66 µM, hits read low; AID 540267; in the data active means activity change below about -80%; inconclusive means between about -30% and that limit;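 further: parasites exposed to compound for two days anaerobically before the ATP read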
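Luminescent ATP signal served as the viability read-out, measured 15-30 min after adding ATP detection reagent to trophozoites that had been incubated with compounds for 48 hrs at 37 deg C anaerobically at 100 cells/well.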
USP1 inh: blocks the human USP1/UAF1 deubiquitinase complex | Potency, µM (titrated, usually from 57.1 µM), inactives show at the top dose activity change, negative = inhibition, actives largely listed as inhibitors | O94782 | 390,000 tested, 0.23% active | recombinant USP1/UAF1, Ub-Rhodamine cleavage fluorescence; active means well fitted inhibition curve with a large enough effect; inconclusive means small, poorly fitted or top-dose-only effect; inactive means no such curve, though single readings can be large or run the other way; further: potency means the concentration at half of the fitted maximal effect; nearly all actives have a fitted effect of over 60% in size
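In this screen, compounds sit with the deubiquitinase complex (1nM) for 15 min at room temperature before Ub-Rho is added at 150nM final. Fluorescence rise is then followed for 6 reads every 60 seconds.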
KCNH2 3.1 inh: KCNH2 3.1 (human) potassium channel inhibition; activity change, % (tested at about 1.8 µM); 340,000 tested, 0.95% active; U2OS KCNH2 3.1, thallium flux FluxOr; hits give low values;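 active means maximum activity change below -70%; inconclusive means maximum activity change from -70% to -50%; inactive means maximum activity change above -50%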;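 further: thallium influx rate constant from kinetic fluorescence after stimulation buffer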
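Channel expression came from 3.1 mutant virus (1.77 x 10^8 /mL) applied to suspended U2OS cells for 4 h. Flux was tracked with FluxOr dye plus Red40 quencher, and kinetic rate constants normalized to controls.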
KCNH2 WT inh: inhibitors of human wildtype KCNH2 potassium channel | Q12809 | U2OS, BacMam KCNH2, thallium flux FluxOr; hits give low values | activity change, % at 1.84 µM | 340,000 tested, 0.37% active | AID 720551;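 active means maximum activity change below -70%; inconclusive means maximum activity change between -70% and -50%; inactive means maximum activity change above -50%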
Target sequence (Q12809 whole entry, looked up): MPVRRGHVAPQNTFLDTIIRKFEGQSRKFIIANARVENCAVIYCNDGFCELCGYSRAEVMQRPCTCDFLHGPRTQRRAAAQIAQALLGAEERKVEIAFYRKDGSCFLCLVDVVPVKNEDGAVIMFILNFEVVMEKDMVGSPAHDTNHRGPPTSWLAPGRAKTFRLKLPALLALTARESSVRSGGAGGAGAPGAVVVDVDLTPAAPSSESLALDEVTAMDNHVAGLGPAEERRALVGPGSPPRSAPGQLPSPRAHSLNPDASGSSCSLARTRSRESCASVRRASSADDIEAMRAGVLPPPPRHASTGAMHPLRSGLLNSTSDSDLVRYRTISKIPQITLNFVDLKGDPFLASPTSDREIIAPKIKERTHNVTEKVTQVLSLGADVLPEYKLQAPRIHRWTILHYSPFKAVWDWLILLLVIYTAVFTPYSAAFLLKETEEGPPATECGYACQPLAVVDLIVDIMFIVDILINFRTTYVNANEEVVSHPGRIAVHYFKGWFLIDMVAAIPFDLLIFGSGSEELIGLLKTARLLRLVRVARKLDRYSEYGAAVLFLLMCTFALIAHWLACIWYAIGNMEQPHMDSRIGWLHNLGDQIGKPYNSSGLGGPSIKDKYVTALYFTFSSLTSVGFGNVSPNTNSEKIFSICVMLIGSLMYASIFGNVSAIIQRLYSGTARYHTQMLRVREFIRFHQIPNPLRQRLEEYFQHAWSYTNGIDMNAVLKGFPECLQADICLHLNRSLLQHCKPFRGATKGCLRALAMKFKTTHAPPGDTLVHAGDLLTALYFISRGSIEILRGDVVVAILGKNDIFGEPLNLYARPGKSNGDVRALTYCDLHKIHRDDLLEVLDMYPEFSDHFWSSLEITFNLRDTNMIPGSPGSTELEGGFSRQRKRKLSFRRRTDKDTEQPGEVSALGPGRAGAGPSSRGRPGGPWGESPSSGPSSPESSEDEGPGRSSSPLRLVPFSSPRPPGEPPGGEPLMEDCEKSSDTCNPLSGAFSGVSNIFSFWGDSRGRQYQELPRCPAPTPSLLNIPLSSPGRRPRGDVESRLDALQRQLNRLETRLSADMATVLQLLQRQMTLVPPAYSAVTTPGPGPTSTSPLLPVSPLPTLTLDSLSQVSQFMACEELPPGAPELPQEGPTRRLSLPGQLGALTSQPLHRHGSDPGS
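U2OS cells transduced with wild-type KCNH2 virus are loaded with FluxOr dye for 45 min, and thallium flux is measured in kinetic reads before and after stimulation buffer. Rate constants are normalized to DMSO controls.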
Starred values were filed as active, the others as inactive; ? = inconclusive; / = no result shown. On the % scale 0 is the no-effect control and ±100 the full control effect.

SMILES | Coupling enz | Giardia killer | USP1 inh | KCNH2 3.1 inh | KCNH2 WT inh
Cc1ccc(CN2C3=NCCCN3c3ccccc32)cc1 | 0.5 | 54.6 | -1.3% | -9.8 | 23.5
CC(C)Oc1ccc(C(=O)Nc2cccc(S(=O)(=O)N3CCCC3)c2)cc1 | / | -7.6 | -19.1% | -125.3* | 14.6
O=C(COC(=O)CC1SC(N2CCCC2)=NC1=O)Nc1c(F)c(F)c(F)c(F)c1F (configuration not stated) | / | 23.9 | 1.2% | -74.1* | -5.2
CCOC(=O)CNC(=O)O[C@@H]1Cc2cc(OC)ccc2O[C@H]1c1cccc(OC)c1 | 2.1 | / | / | / | /
CCCCN(CC)c1nc(N)c2c(N)nc(OCC)cc2c1C#N | -48.3* | -2.1 | ? | -7.7 | 6.3
COc1ccccc1Nc1cc2cc(Br)ccc2c(=O)[nH]1 | / | 4.1 | 4.47µM* | 8.3 | -4.4
CCN(CC)Cc1c(C(=O)N/N=C/c2ccc(OCc3ccccc3C)cc2)nnn1-c1nonc1N | -3.9 | 1.4 | -18.9% | -96.3* | -122.9*
Cc1cc(SCC(=O)N/N=C/c2ccc(O)c(O)c2O)c(C)cc1Br | -31.8* | -3.8 | -26.1% | 2.9 | 0.7
CCCCn1nc(C(=O)N(C)Cc2nc3ccccc3c(=O)[nH]2)c2ccccc2c1=O | / | / | ? | -74.7* | -42.7
COc1ccc(Cl)cc1NC(=O)CN(C)C(=O)CN1C(=O)NC(C)(c2ccc3ccccc3c2)C1=O (configuration not stated) | / | 7.1 | -12.6% | -89.1* | -7.1
COc1cc2c(C#N)c(N3CCCC3)nc(N)c2c(N)n1 | -31.4* | 13.5 | 7.94µM* | 6.8 | 4.9
O=C(CCC1CCN(C(=O)c2cc(C(F)(F)F)ccc2Cl)CC1)NC1CC1 | 0.2 | ? | -8.1% | -115.5* | 5.0
CCN(CC)c1ccc(NC(=O)CN2CCN(CC(=O)Nc3ccc(OC)cc3)CC2)cc1 | 6.6 | 23.2 | -19.4% | -85.7* | 5.5
CCCn1c(N2CCN(Cc3ccc(Cl)cc3)CC2)nc2ccccc21 | -1.6 | -8.7 | -20.0% | -79.0* | -20.8
Cc1nnc(N2CCCC(C(=O)NCc3ccc(OC(C)C)cc3)C2)c2nn(-c3ccccc3)c(C)c12 (configuration not stated) | / | -5.7 | -0.2% | -81.6* | -9.1
COC(=O)CSc1nc(-c2ccccc2)cc(-c2ccco2)c1C#N | -31.9* | -4.9 | -16.4% | -26.5 | 5.4
c1ccc(-c2noc(-c3ccncc3)n2)nc1 | 3.6 | -6.2 | -1.9% | -2.7 | 1.3
CN(C)S(=O)(=O)c1ccc(C(=O)NC(=O)CSc2ccccc2)cc1 | 1.8 | -11.5 | -9.7% | -11.5 | 4.0
COc1ccc(-c2nc3c(c4c2C[C@H](c2ccccc2)OC4)CN(S(=O)(=O)c2ccc(Cl)c4nonc24)CC3)c(C)c1 | -1.0 | / | / | / | /
Cc1ccc(NCC(=O)N/N=C/c2ccc(C(=O)O)cc2)cc1 | -16.1 | 22.5 | -16.1% | 16.5 | -3.7
COc1cc(NC(=O)CCN2CCN(Cc3ccccc3)CC2)cc(OC)c1 | -1.8 | 4.1 | -24.5% | -0.2 | 3.3
COC(=O)N1C2CC3(C)CC(=O)CC1(C)C3c1ccccc12 (configuration not stated) | -4.6 | / | / | / | /
CCOC(=O)C(C)(C)n1nnc(-c2ccc([N+](=O)[O-])cc2)n1 | 0.4 | -10.3 | ? | -82.8* | -4.1
CC(=O)c1ccc(N2CCN(C(=O)c3cc4cc5cc(C)ccc5nc4s3)CC2)cc1 | / | / | -19.5% | / | /
O=[N+]([O-])c1ccc(/C=[N+](\[O-])[C@@H]2CCCC[C@@H]2/[N+]([O-])=C/c2ccc([N+](=O)[O-])o2)o1 | -12.6 | -82.2* | ? | -5.4 | 23.1
SMILES | Coupling enz | Giardia killer | USP1 inh | KCNH2 3.1 inh | KCNH2 WT inh
COc1ccc(S(=O)(=O)N(CC(=O)Nc2cccc(C(F)(F)F)c2)c2ccc(C)cc2)cc1 | / | / | -12.1% | / | /
Cc1noc(C)c1C(c1ccccc1)S(=O)(=O)c1ccccc1 (configuration not stated) | 0.9 | -0.9 | -24.2% | -18.0 | -140.2*
Cc1ccc(-c2nn3c(C)nnc3s2)cc1NC(=O)C(C)C | 4.8 | -8.4 | -9.8% | 1.3 | 4.6
FC(F)(F)c1cccc(NC(=S)NC2CCCC2)c1 | -1.7 | ? | -9.2% | -106.5* | -0.6
COC(=O)C1=C(C)N(Cc2ccccc2)C(=NCc2cc(OC)c(OC)c(OC)c2)N[C@H]1c1ccccc1 | 0.2 | 8.4 | -23.5% | / | /
c1ccc(CN2C3=NCCCN3c3ccccc32)cc1 | 3.8 | 12.9 | -10.6% | -4.8 | 8.6
Cc1ccc(NCCC(=O)c2cccs2)cc1Cl | 2.6 | -10.1 | -12.1% | -36.6 | -2.6
CS/C(=N\S(=O)(=O)c1ccc(F)cc1)c1ccccc1 | / | 3.0 | / | / | /
COc1ccc2c(c1)C(=O)N1[C@H]3c4cc(Cl)ccc4OC[C@@H]3[C@H](c3ccccc3)[C@]1(C)C(=O)N2 | / | 11.5 | 4.8% | -85.0* | -31.9
Cc1c(NC(=O)c2ccc(F)cc2)c(=O)n(-c2ccccc2)n1C | -0.7 | 2.2 | -22.8% | 3.1 | 28.7
CC(C)c1ccc(C(=O)Nc2ccc(CN3CCOCC3)cc2)cc1 | 0.4 | -3.4 | -12.2% | -76.4* | 9.5
COc1ccc(CN(Cc2ccccc2)C(=O)c2ccco2)cc1COc1ccc(NC(C)=O)cc1 | / | -21.3 | / | / | /
O=C(NCCCn1ccnc1)Nc1ccc(Cl)c(Cl)c1 | -1.5 | 8.1 | -12.5% | -24.5 | 1.9
Cn1nnnc1SCCNCc1ccc(OCc2ccccc2Cl)cc1 | / | / | -13.4% | / | /
CC(C)CNS(=O)(=O)c1ccc(CCC(=O)N2CCC(C(N)=O)CC2)cc1 | 0.0 | 13.0 | 4.1% | -112.6* | 3.7
COc1ccc(/C=C(\NC(=O)c2ccc([N+](=O)[O-])cc2)C(=O)NCCCn2ccnc2)cc1 | -2.6 | 3.9 | -3.4% | -35.5 | -111.3*
C=CCS(=O)(=O)c1cccc2cccnc12 | -34.1* | 17.0 | -4.2% | -1.1 | 4.4
CN(C(=O)CSc1nc2ccccc2n1CC(=O)NCc1ccc(F)cc1)c1ccc(F)cc1 | / | / | -6.2% | / | /
CC(C)(C)c1cc[n+](C2=C([O-])c3ccccc3C(=O)/C2=N\S(=O)(=O)c2cccs2)cc1 | -57.2* | 14.8 | ? | 6.9 | 8.4
COc1cccc2nc(-c3cccs3)nc(NN3C(=O)C=C(C)C3=O)c12 | -2.5 | / | / | / | /
CC(C)N(C(=O)Nc1ccc2nsnc2c1)C(C)C | -36.7* | 1.0 | 6.31µM* | 21.8 | -10.1
CCC(C)[C@H]1CNCCN1CCC12CC3CC(CC(C3)C1)C2 (some centres not stated) | / | -17.3 | -13.2% | -136.2* | -14.8
O=C(N=C1SC2CS(=O)(=O)CC2N1c1ccc(Br)cc1Cl)C1CC1 (configuration not stated) | 0.9 | 13.3 | -12.4% | 5.7 | 8.0
O=[N+]([O-])c1cc(-c2ncccn2)c([N+](=O)[O-])s1 | -83.7* | 8.8 | ? | -8.0 | 16.1
CCOc1ccc(CCNC(=O)c2cccs2)cc1OCC | -0.2 | 19.4 | -5.8% | -86.3* | 1.1
